Source: PubChem
Shown are actives, neighbours in structure and some others; about 2.7% of the full set was active somewhere.
Nrf2 activator = qHTS of Nrf2 Activators. Potency, µM (titrated, usually from 46.1 µM), inactives show top-dose activation, hits mostly activators. AREc32 ARE-luciferase reporter (MCF7-derived line), luminescence, 24 h. actives 0.31% (n = 410,000); note: potency is the fitted concentration of half-maximal effect; % of control where 0% means no effect; nearly all actives have a fitted effect of over 65% in size
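AREc32 cells carrying an ARE-driven firefly luciferase reporter were seeded at 1000 cells/well in OPTI-MEM with 5% FBS, then exposed to compound for 24 hr at 37 deg C. Luminescence was read with Steady-Glo after 30 min at RT.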
ERG Ets-DNA blk = qHTS for Small Molecule Inhibitors of the ERG Ets/DNA interaction; Transcriptional regulator ERG (Homo sapiens), P11308; fluorescence polarization, His-ERG Ets domain / labelled DNA; Potency, µM (highest dose often 76.9 µM), without a hit: at the top dose FP activity, negative = inhibition, hits mostly inhibitors; actives 0.028% (n = 370,000); AID 624246, 2012; active = well fitted inhibition curve with a large enough effect in the polarisation, with a control signal flat; inconclusive = small, poorly fitted or top-dose-only effect, or effect the other way, or a change in a side signal; inactive = no such curve, though single readings can be large or run the other way; the % refers to the polarisation;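 note: polarization taken with two DNA probes labelled with fluorescein and Texas red; potency is the fitted concentration of half-maximal effect; % of control where 0% means no effect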
Target sequence (P11308 whole entry, looked up, the tested form may be a part): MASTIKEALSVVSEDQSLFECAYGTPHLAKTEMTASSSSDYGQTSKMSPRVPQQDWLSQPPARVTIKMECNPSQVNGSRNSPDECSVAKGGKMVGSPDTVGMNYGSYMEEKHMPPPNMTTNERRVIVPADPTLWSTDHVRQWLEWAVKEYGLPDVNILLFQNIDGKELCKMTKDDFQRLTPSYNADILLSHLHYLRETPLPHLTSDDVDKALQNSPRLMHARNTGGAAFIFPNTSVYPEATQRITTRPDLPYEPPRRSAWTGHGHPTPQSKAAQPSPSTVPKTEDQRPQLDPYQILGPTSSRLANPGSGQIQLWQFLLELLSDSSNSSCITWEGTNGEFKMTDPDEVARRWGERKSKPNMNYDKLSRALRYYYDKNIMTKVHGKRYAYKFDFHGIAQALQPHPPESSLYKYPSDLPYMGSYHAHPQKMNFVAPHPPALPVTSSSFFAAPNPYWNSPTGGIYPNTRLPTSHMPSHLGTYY
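His-tagged ERG Ets domain (1 uM in the protein solution; 300mM KCl, 50mM Tris-HCl, 1mM EDTA, 1mM DTT, pH 7.5) received compound, then a probe mix of 5 nM fluorescein-DNA and 100nM Texas-615-DNA. Fluorescence polarization was read for both dyes.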
A549 tox = Nrf2 qHTS screen for inhibitors: counterscreen for cytotoxicity; A549 ARE-Fluc cells, CellTiter-Fluor viability, 18-24 h; Potency, µM (top dose mostly 46 µM), for the others: top-dose activity change, negative = cytotoxicity, hits mostly inhibitors; actives 0.16% (n = 390,000); AID 504648, 2011; note: potency is the fitted concentration of half-maximal effect; % is set by controls: 0 for no effect and ±100 for the full control effect
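Cytotoxicity counterscreen: CellTiter-Fluor fluorescence was measured in A549 ARE_Fluc cells after 18-24 h of compound exposure in a concentration series. The subsequent BugLite luminescent read reports ARE-luciferase activity.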
LDHA block = qHTS assay for inhibitors of human lactate dehydrogenase; actives 0.15% (n = 480,000); L-lactate dehydrogenase A chain (Homo sapiens), P00338; activity change, % (values are at about 110 or 230 µM); purified LDHA, NADH/diaphorase-resazurin fluorescence; stronger effect = lower value; in the data active = activity change below about -30%; inconclusive = mostly about -25% to -30%;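 note: plate controls were DMSO wells for no effect and wells without enzyme for full effect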
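Remaining NADH was detected by diaphorase (0.133 mg/mL) converting 37 µM resazurin to fluorescent resorufin, read at 0 and 20 minutes. The preceding 5-minute room-temperature reaction used 2 nM LDHA, 0.2 mM sodium pyruvate and 0.06 mM NADH at pH 7.4.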
Nrf2 block = Nrf2 qHTS screen for inhibitors; Potency, µM (highest dose often 46 µM), for inactives: at the top dose activity change, negative = inhibition, usual class: inhibitors; A549 ARE-Fluc reporter, luciferase luminescence, 18-24 h; AID 504444, 2011; actives 2.1% (n = 360,000); note: potency is the fitted concentration of half-maximal effect; % is set by controls: 0 for no effect and ±100 for the full control effect; nearly all actives have a fitted effect of over 60% in size
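Nrf2 function is reported as luminescence of an ARE-controlled luciferase in A549 cells. Compounds were tested at several concentrations, and a CellTiter-Fluor read on the same wells flagged cytotoxicity.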
ALOX12 inh = Primary qHTS assay for inhibitors of human arachidonate 12S-lipoxygenase (ALOX12): Round 2 | Polyunsaturated fatty acid lipoxygenase ALOX12 (Homo sapiens), P18054 | purified 12hLO, xylenol orange hydroperoxide absorbance | Potency, µM (titrated, usually from 108 µM), without a hit: at the highest dose activity change, negative = inhibition, most hits filed as inhibitors | actives 1.1% (n = 580,000) | AID 1671190, 2021; note: potency is the fitted concentration of half-maximal effect; % is set by controls: 0 for no effect and ±100 for the full control effect
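Purified human 12hLO at 150 nM in 25 mM Hepes, 0.01% Triton X-100, pH 7.0, preincubated 15 min at room temperature with compound. Reaction started with 40 uM arachidonic acid, 30 min at room temperature. Hydroperoxide measured by Fe-xylenol orange, 573/405 nm absorbance ratio.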
* = called active by the depositor; ? = inconclusive; · = not tested or not shown; ! = repeats disagree; [ ] = remark or other dose. Unless noted, calls come from the whole dose curve; as a rule, active = well fitted curve in the direction sought with a large enough effect; inconclusive = small, poorly fitted or top-dose-only effect, or another doubt; inactive = no such curve, though single readings can be large; an effect the other way counts as inactive or inconclusive.

SMILES	Nrf2 activator	ERG Ets-DNA blk	A549 tox	LDHA block	Nrf2 block	ALOX12 inh
CC(C)C1CC(C)(C)c2ccc(O)cc21 (stereo not drawn)	·	·	·	9.1	·	?
c1ccc(CSc2nccc(-c3ccco3)n2)cc1	10µM*	13.3%	7.0%	2.3	8.0%	?
O=C(NC1CCCC1)C1CCCN(C(=O)Cc2c[nH]c3ccccc23)C1 (stereo not drawn)	·	·	·	-0.4	·	1.6%
O=C(N/N=C/c1ccncc1)c1cccc(S(=O)(=O)N2CCCC2)c1	-0.1%	3.6%	0.9%	-0.6	23.8%	11.0%
Cc1ccccc1NS(=O)(=O)c1cc(C(=O)Nc2cccc(N(C)S(C)(=O)=O)c2)ccc1C	2.7%	·	?	2.4	18.4µM*	19.0%
CCCCN(C(=O)C1CCC(CNS(=O)(=O)c2cccc3nsnc23)CC1)c1ccccc1 (stereo not drawn)	-0.5%	-2.0%	-8.2%	-2.1	25.9µM*	-20.5%
CC1=NS(=O)(=O)NC(C)=C1CCC(=O)Nc1ccc(C)c(C)c1	·	·	·	-13.2	·	?
Cc1nn(C)c(C)c1CCC(=O)N1CCC(Cc2noc(-c3ccc(F)cc3)n2)C1 (stereo not drawn)	·	·	·	·	·	52.8%
CC(NC(=S)NC1CCCCC1)c1ccccc1 (stereo not drawn)	-0.6%	15.1%	-1.3%	0.1	?	-12.7%
NS(=O)(=O)c1ccc(N/N=C/C2CCCCC2)c([N+](=O)[O-])c1	·	·	·	-1.3	·	33.4%
CCOc1cc(/C=C/C(=O)c2ccc(O)cc2)ccc1OCC(=O)N(C)C	?	2.0%	-13.8%	-1.6	-12.8%	-16.4%
Cc1ccc(NC(=O)Cn2cc(S(=O)(=O)Cc3ccc(F)cc3)c3ccccc32)cc1Cl	-0.3%	-17.3%	-6.9%	6.2	?	10µM*
CCC(C(=O)Nc1ccc(C(C)=O)cc1)n1nc(-c2cc(C)ccc2C)ccc1=O (stereo not drawn)	·	·	·	-5.5	·	-9.3%
COc1ccccc1NC(=S)NCCSc1ccc(Cl)cc1	-0.7%	-3.1%	8.9%	-1.1	8.0%	2.3%
O=C(NCCS(=O)(=O)c1ccc(Br)cc1)c1ccc(Cl)cc1	-0.3%	6.4%	-0.5%	-12.2	3.9%	-20.2%
Cc1csc(/C(C#N)=C\c2cccc3c2OCCCO3)n1	·	·	·	9.3	·	8.7%
O=C(CN1C(=O)/C(=C/c2cccc(Cl)c2)SC1=S)NC1C=CS(=O)(=O)C1 (stereo not drawn)	14.1µM*	75.7%	1.1%	-13.1	10.6%	?
CCC(C)NC(=O)c1ccc(-n2c(-c3ccccc3)cc3c2CCCC3)cc1 (stereo not drawn)	?	2.9%	-2.0%	-6.5	18.4µM*	-9.1%
COc1cccc(NC(=O)COC(=O)c2c3c(nc4ccccc24)CCC(C)C3)c1 (stereo not drawn)	-2.7%	3.6%	?	3.6	16.4µM*	6.3%
CC(=O)Nc1ccc(-c2csc(Nc3cccc(C)n3)n2)cc1	6.6%	5.7%	1.0%	-4.5	?	?
CCN(CC)S(=O)(=O)c1ccc(Cl)c(C(=O)NC)c1	2.2%	5.1%	-2.8%	-7.9	11.4%	0.0%
Cc1cc(-c2ccc(C=O)o2)ccc1Br	·	·	·	1.1	·	?
CCCn1c(NC(=O)c2oc3ccccc3c2COCC)nc2ccccc21	·	·	·	17.6	·	?
Cc1ccc(C(=O)NC(=S)Nc2ccc(Oc3ccc(Cl)cc3)cc2)cc1	-0.5%	-0.2%	-2.5%	-0.3	?	7.94µM*
C=C(C)CN1CCN(CCC(=O)O)CC1	·	·	·	-9.1	·	?
SMILES	Nrf2 activator	ERG Ets-DNA blk	A549 tox	LDHA block	Nrf2 block	ALOX12 inh
O=C(Nc1cc([N+](=O)[O-])ccc1O)c1cccc(NC(=O)c2ccco2)c1	?	-10.3%	-20.1%	-45.4*	5.1%	-0.4%
Cn1c(=O)c2c(nc(NCCc3ccc(F)cc3)n2Cc2ccc(F)cc2)n(C)c1=O	·	·	·	7.1	·	-16.3%
CC(=O)c1c(C)oc2ccc(NS(=O)(=O)c3ccc(O)c(C(=O)O)c3)cc12	-0.3%	1.0%	-2.7%	-3.8	2.1%	15.8µM*
CN(N=Cc1ccccc1O)c1ccc2ccccc2n1	4.47µM*	·	·	2.7	·	-13.6%
S=c1[nH]nc(-c2cc(-c3ccccn3)nc3ccccc23)o1	0.4%	-5.2%	-11.7%	-3.1	-16.7%	-19.2%
COc1cccc(C(=O)Nc2nc(-c3ccncc3)cs2)c1	1.8%	2.0%	0.5%	-11.7	?	0.0%
O=C(Nc1cccc(Cl)c1)c1c(NC(=O)C(F)(F)F)sc2c1CCCC2	-0.4%	6.3%	?	?	?	?
Cc1cc2c(cc1S(=O)(=O)Nc1ccc(C(C)C)cc1)OCCN2C	6.9%	-2.2%	-0.5%	9.5	13µM*	-27.3%
CCOC(=O)c1ccc(N2NC(=O)/C(=C/c3ccc(OC(=O)c4ccco4)c(OC)c3)C2=O)cc1	·	·	·	·	·	22.4µM*
CN(C)S(=O)(=O)c1ccc2c(c1)nc(CCC(=O)NCc1ccc(Cl)cc1)n2C	0.7%	-0.6%	6.2%	-4.3	23.1µM*	?
CCOC(=O)C1=C(C)NC(=O)NC1c1cn(-c2ccccc2)nc1-c1ccc(OC(C)C)c(C)c1 (stereo not drawn)	·	·	·	6.8	·	?
CCN1CCN(c2cc(C)c3cc(NC(=O)c4ccc(OC)c(OC)c4)ccc3n2)CC1	5.6%	-1.8%	16.4µM*!	3.6	16.4µM*!	-0.1%
Cc1ccc(N/C(C(Cl)=C(Cl)Cl)=C(/Cl)[N+](=O)[O-])c(C)c1	22.4µM*	13.6%	-1.9%	4.8	-11.2%	?
Cc1ccc(CNC(=O)c2cnn(-c3ccc(F)cc3F)c2C2CCN(C(=O)OC(C)(C)C)CC2)cc1	-0.5%	1.5%	?	-0.6	16.4µM*	-19.9%
Cc1cccc(C)c1NC(=S)NCCSc1ccc(Cl)cc1	-0.5%	6.9%	?	-8.5	25.9µM*	?
Cc1ccc(C(=O)N2CCN(c3ncnc4c(C)csc34)CC2)cc1	-0.1%	7.0%	-5.1%	-2.7	?	425.2%
CCNC(=S)Nc1ccc(Cl)c([N+](=O)[O-])c1	3.2%	21.0%	?	-2.5	18.4µM*	?
O=C(CCl)Nc1cc(SCC(O)CO)cc([N+](=O)[O-])c1 (stereo not drawn)	-1.9%[9.22 µM]	1.2%	6.51µM*	1.0	4.61µM*	?
Cc1cccnc1NC(=S)Nc1ccc(F)cc1F	3.5%	-19.1%	6.8%	-4.2	4.1%	15.8µM*
Cc1cc(Cl)ccc1OC(C)C(=O)N1CCCN(C(=O)C(C)Oc2ccc(Cl)cc2C)CC1 (stereo not drawn)	5.1%	-8.0%	?	-0.1	16.4µM*	0.0%
O=[N+]([O-])c1cccc(S(=O)(=O)NCCc2cccs2)c1	-0.3%	-4.6%	-2.3%	-2.9	-9.9%	1.3%
Cc1ccc(/C=N/NC(=O)C2CC2)o1	·	·	·	13.0	·	3.3%
